Measured values taken from PubChem BioAssay AID1835 (Johns Hopkins Ion Channel Center, 2009).
Screen size: about 2,400 compounds; about 750 (31%) were called active. The list shows a part of the results. Unmarked numbers belong to inactive results.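 How the source made its calls: active means median signal gain over dofetilide-blocked control wells reaching their mean plus 3 SD, so readout 1 at least 0; inactive means the rest.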

What follows are compounds tested against Voltage-gated inwardly rectifying potassium channel KCNH2 (Homo sapiens) (UniProt Q12809) (assay: hERG protection against dofetilide inhibition, confirmation, cell-based, thallium flux, duplicate retest, dofetilide IC70 (AID 1835)). Settings: hERG cell line, FluxOR thallium flux, dofetilide-blocked; at 10 µM; active compounds read high.
Chain of Voltage-gated inwardly rectifying potassium channel KCNH2 (Homo sapiens) (Q12809 whole entry, looked up): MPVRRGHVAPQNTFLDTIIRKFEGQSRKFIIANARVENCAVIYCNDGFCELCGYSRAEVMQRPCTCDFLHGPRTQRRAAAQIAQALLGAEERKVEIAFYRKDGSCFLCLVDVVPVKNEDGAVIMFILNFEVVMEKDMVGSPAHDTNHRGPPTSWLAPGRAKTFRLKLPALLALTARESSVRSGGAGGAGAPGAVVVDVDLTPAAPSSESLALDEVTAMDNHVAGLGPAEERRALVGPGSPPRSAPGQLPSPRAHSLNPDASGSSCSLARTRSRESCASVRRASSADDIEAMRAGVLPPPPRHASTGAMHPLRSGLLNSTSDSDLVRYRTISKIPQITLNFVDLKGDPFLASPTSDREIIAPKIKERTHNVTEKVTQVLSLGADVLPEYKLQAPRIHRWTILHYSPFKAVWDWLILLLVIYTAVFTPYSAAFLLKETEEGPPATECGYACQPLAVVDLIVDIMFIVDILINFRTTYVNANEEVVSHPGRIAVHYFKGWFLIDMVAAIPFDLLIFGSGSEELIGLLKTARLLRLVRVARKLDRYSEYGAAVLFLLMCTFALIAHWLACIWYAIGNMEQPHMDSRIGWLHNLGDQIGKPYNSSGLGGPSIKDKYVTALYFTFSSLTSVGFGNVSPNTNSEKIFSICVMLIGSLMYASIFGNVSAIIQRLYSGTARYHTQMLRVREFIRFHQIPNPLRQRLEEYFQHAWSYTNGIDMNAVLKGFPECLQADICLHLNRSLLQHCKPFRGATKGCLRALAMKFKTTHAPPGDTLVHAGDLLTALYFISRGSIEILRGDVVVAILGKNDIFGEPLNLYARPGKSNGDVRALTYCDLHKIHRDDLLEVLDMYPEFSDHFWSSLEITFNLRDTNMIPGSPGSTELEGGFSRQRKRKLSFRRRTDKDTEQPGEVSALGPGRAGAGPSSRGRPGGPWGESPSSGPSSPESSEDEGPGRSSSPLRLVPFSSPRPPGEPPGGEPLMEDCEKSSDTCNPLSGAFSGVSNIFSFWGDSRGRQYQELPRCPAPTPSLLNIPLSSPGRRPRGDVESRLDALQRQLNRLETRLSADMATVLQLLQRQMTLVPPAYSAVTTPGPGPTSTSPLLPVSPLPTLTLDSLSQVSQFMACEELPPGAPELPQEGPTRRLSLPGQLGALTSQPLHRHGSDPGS

| SMILES | activity increase over dofetilide control, less the hit threshold |
| --- | --- |
| CC(NS(=O)(=O)c1ccccc1)C(N)=O (configuration not stated) | -10% |
| COC(=O)c1sccc1NC(=S)N1CC(C)CC(C)C1 (configuration not stated) | -15% |
| Clc1ccc(Cc2ccccc2)nn1 | -10% |
| CN(CC(=O)Nc1ccc(OC(F)(F)F)cc1)S(=O)(=O)c1cnc[nH]1 | -9% |
| Cc1nc2c(C(=O)NCc3cccs3)cnn2c(C)c1Cc1ccccc1 | -12% |
| COc1cccc(CN(C)CC2CCCN(CCc3ccc(Cl)cc3)C2)c1OC (configuration not stated) | -31% |
| NC(=O)CSc1nc2ccccc2c(=O)n1CCc1ccccc1 | -8% |
| CCc1ccc(/C=c2\s/c(=C\C(=O)C(C)(C)C)[nH]c2=O)cc1 | -6% |
| c1ccc2c(c1)c1ccccc1n1c(-c3ccc4c(c3)OCO4)nnc21 | 1% (active) |
| CC(=O)c1cccc(NC(=O)NCc2cccs2)c1 | -23% |
| Cc1cccc(/C=C/C(=O)c2cc(Br)ccc(=O)c2O)c1 | -14% |
| Cc1ccc(/C=N/NC(=O)c2cc(-c3ccncc3)nc3ccccc23)o1 | -22% |
| O=C(COc1ccc2c3c(c(=O)oc2c1)CCC3)N[C@@H](Cc1ccccc1)C(=O)O | 9% (active) |
| CCOc1ccc2nc(/N=C/c3c(C)[nH]n(-c4ccc(C)cc4)c3=O)sc2c1 | 38% (active) |
| COc1cccc2sc(Nc3nnc(-c4ccccc4Cl)o3)nc12 | 16% (active) |
| COc1ccc(C(=O)CC(=O)C(=O)Nc2ccccc2C(F)(F)F)cc1 | 13% (active) |
| Cc1ccc(Cn2c(=S)[nH]c3ccccc3c2=O)cc1 | 3% (active) |
| O=C(NC(=S)Nc1cccnc1)c1cc2ccccc2o1 | 21% (active) |
| CCCOc1ccc(C(=O)NNC(=S)NC(=O)c2ccccc2)cc1 | -36% |
| Nc1cc(N)nc(SCc2cc(=O)oc3cc4c(cc23)CCC4)n1 | -35% |
| CC(NC(=O)c1ccc(Br)cc1)c1ccc2c(c1)CCCC2 (configuration not stated) | 12% (active) |
| O=C(COc1ccccc1)Nc1ccc(F)cc1 | -27% |

| SMILES | activity increase over dofetilide control, less the hit threshold |
| --- | --- |
| COCC(=O)NC1CC2CCC(C1)N2C(=S)Nc1ccccc1C(=O)OC (configuration not stated) | -6% |
| Cc1ccc2nc(-c3ccncc3)cc(C(=O)Nc3ccc4c(c3)OCCO4)c2c1 | -15% |
| CC12CN3CC(C)(CN(C1)C3c1ccc3c(c1)OCO3)C2=O (configuration not stated) | -8% |
| O=c1cc(O)c2ccccc2n1Cc1ccccc1Cl | -8% |
| Cc1ccc(CN2CCN(CC(=O)NC(C)c3ccc4c(c3)OCCO4)C2=O)cc1 (configuration not stated) | -9% |
| CCC1(c2ccc(Cl)cc2)NC(=S)N(c2ccccc2)N1 (configuration not stated) | 96% (active) |
| CC1=NNC(=O)C1CC(=O)N/N=C/C=C/c1ccccc1 (configuration not stated) | -18% |
| O=[N+]([O-])c1ccc(S(=O)(=O)Nc2ccc(S(=O)(=O)N3CCCC3)cc2)cc1 | -23% |
| O=C(COc1ccc(Cl)cc1Cl)NC(=S)Nc1ccccc1C(=O)O | -6% |
| Cc1cccc(-n2cc(-c3ccccc3)[nH]c2=S)c1 | -6% |
| COc1ccc(N2CCN(CC(O)COc3ccc(F)cc3)CC2)cc1 (configuration not stated) | -8% |
| CCC(NS(=O)(=O)c1cn(C)nc1C)c1ccccc1 (configuration not stated) | -8% |
| O=C(CCc1ccccc1Cl)Nc1ccc(S(=O)(=O)N2CCOCC2)cc1 | -6% |
| Fc1ccc(-n2cc(-c3ccccc3)c3c(=S)nc[nH]c32)cc1 | -1% |
| O=c1c2ccc(Cl)cc2nc(-c2cccc(C(F)(F)F)c2)n1O | 94% (active) |
| C=CCN(CC=C)C(=S)NC(=O)c1ccc(-c2ccccc2)cc1 | -2% |
| COC(=O)c1ccc(C(=O)NC(=S)Nc2nc3c(s2)CCCC3)cc1 | 13% (active) |
| CCC(=O)N(CC)c1nc(-c2ccc(OC)cc2)cs1 | 17% (active) |
| Cc1csc(NC(=S)NC(=O)c2ccccc2)n1 | 10% (active) |
| CC(C(=O)N1CCN(c2ccc([N+](=O)[O-])cc2)CC1)N1C(=O)C2CC=CCC2C1=O (configuration not stated) | -9% |
| CC(=O)N1c2ccc(N=Cc3cc(Br)cc(Br)c3O)cc2CC1C (configuration not stated) | -5% |
| O=C(COc1ccccc1)Nc1nnc(-c2ccc(Cl)s2)o1 | -9% |

| SMILES | activity increase over dofetilide control, less the hit threshold |
| --- | --- |
| CNC(=O)c1c(O)c2cccc3c2n(c1=O)CC3 | -17% |
| Cc1ccc(C(=O)n2c(-c3ccccc3)cnc2SCC(=O)Nc2ccc(C)cc2C)cc1 | -8% |
| COC(=O)c1c(NC(=O)c2ccco2)sc2c1C(C(=O)OC)CC2 (configuration not stated) | -18% |
| CCN(CC)c1ccc(NC(=S)NC(=O)c2cccs2)cc1 | 8% (active) |
| CCC(=O)NC(=S)NNC(=O)c1ccccc1[N+](=O)[O-] | -3% |
| COC(=O)c1ccc(NN=Nc2ccc(C)cc2)cc1 | -6% |
| Cc1c(C(=O)N/N=C/c2ccccn2)nnn1-c1nonc1N | -14% |
| CC1(C)CC2(CCO1)C(Nc1ccccc1)=NC(=S)N2CC(N)=O (configuration not stated) | -15% |
| O=C(COc1cccc(-n2cnnn2)c1)Nc1ccc([N+](=O)[O-])cc1 | -1% |
| CCN1C(=O)[C@H]2[C@@H](c3ccc(-c4ccc(OC)cc4)cc3)N[C@@](C)(C(=O)OC)[C@H]2C1=O | -4% |
| CN(C)S(=O)(=O)c1cc(NC2CC(=O)N(c3ccc(F)cc3)C2=O)ccc1Cl (configuration not stated) | -2% |
| COC(=O)c1ccc(CSc2ncnc3sc(C)c(C)c23)o1 | 7% (active) |
| CCc1ccc(C(=O)NNC(=O)c2ccc(=O)n(C)n2)cc1 | -5% |
| CC(C)OC(=O)c1c(NS(=O)(=O)c2ccccc2)sc2c1CCCC2 | 37% (active) |
| N#Cc1ccccc1OCCN1C(=O)c2ccccc2C1=O | -4% |
| NC(=O)c1ccsc1NC(=O)CS(=O)(=O)c1ccccc1 | -9% |
| Cc1nc(SCC(=O)NCC2CCCO2)c2c3c(sc2n1)CCCC3 (configuration not stated) | 9% (active) |
| COc1ccc(CC(=O)Nc2ccccc2Oc2ccccc2)cc1 | -13% |
| CSc1ccccc1-n1nnnc1SCC(=O)Nc1cc(C)ccc1C | -30% |
| CCOC(=O)c1c(NC(=O)CN2CCN(C(=O)c3ccco3)CC2)sc2c1CCCC2 | 7% (active) |
| COc1ccc(-n2ncc3c2CC(C)(C)CC3NC(=O)c2cn[nH]c2)cc1 (configuration not stated) | -9% |
| CC(C)N(Cc1ccccc1)C(=S)NC(=O)C1(C)CC1(Cl)Cl (configuration not stated) | 35% (active) |

| SMILES | activity increase over dofetilide control, less the hit threshold |
| --- | --- |
| O=C(Cc1ccc(Cl)cc1)Nc1cccc(-c2nnc(-c3ccco3)o2)c1 | -15% |
| O=C(NC(=S)N1CCc2ccccc21)c1ccccc1 | 43% (active) |
| O=C(NC(=S)NCCC1=CCCCC1)c1ccc(Br)o1 | 27% (active) |
| CC1CCN(C(=S)NC(=O)c2ccc(C(C)(C)C)cc2)CC1 | 22% (active) |
| Cc1ccnc(SCCn2c(N3CC(C)OC(C)C3)nc3c2c(=O)n(C)c(=O)n3C)n1 (configuration not stated) | -26% |
| O=C(CNCC1CCCO1)N1CCCCCC1 (configuration not stated) | -11% |
| Cc1n[nH]c(C)c1CCNC(=O)C1CCC(=O)N(Cc2ccccc2F)C1 (configuration not stated) | -15% |
| Cc1ccc(C(=O)N/N=C(/CC(=O)c2cccs2)C(F)(F)F)cc1 | 3% (active) |
| Cc1cc(-c2ccccc2)[nH]c(=O)c1S(=O)(=O)c1ccccc1 | -17% |
| CON/C=N/C(=S)Nc1ncc(C(F)(F)F)cc1Cl | 65% (active) |
| CCOc1ccc(C(=O)Nc2ccccc2C(=O)O)cc1 | 3% (active) |
| O=C1NC(=O)C2(COC(c3cccc([N+](=O)[O-])c3)OC2)S1 (configuration not stated) | -12% |
| Cc1cccc(/C=C2/S/C(=N/N=C3\CC4CCC3(C)C4(C)C)NC2=O)c1 (configuration not stated) | 5% (active) |
| Cc1ccc(OCC(=O)NC(=S)Nc2ccc(Br)cn2)cc1C | -13% |
| COc1ccc(OC)c(NC(=S)NC(=O)c2ccc(Br)o2)c1 | 0% (active) |
| O=C(c1ccccc1)N1CCc2ccccc21 | -6% |
| Cc1ccc(N=C2NC(=O)/C(=C/c3cccs3)S2)cc1C | 0% |
| CC(=O)C1=C(O)C(=O)N(c2cccnc2)C1c1ccc(Cl)cc1 (configuration not stated) | -30% |
| COc1cccc(/C=N/n2c(SC)nnc2-c2ccccc2)c1O | -2% |
| CCOC(=O)NC(=O)/C(C#N)=N\Nc1ccc(Cl)cc1 | -17% |
| Cc1ccc(NC(=S)c2nc3ccccc3s2)cc1 | 5% (active) |
| CC(=O)c1c(NC(=O)c2ccccc2)[nH]c(-c2ccccc2)nc1=S | 24% (active) |

| SMILES | activity increase over dofetilide control, less the hit threshold |
| --- | --- |
| O=C(NC(=S)Nc1cc(C(F)(F)F)ccc1N1CCOCC1)c1ccco1 | 10% (active) |
| O=C(Cn1c(=O)oc2ccccc21)Nc1ccc(F)c(F)c1 | -29% |
| COc1ccc(S(=O)(=O)N2CCN(C(=O)CNC(=O)c3ccc4c(c3)OCO4)CC2)cc1 | -11% |
| O=C(Nc1cccc(N=Cc2cc(Cl)cc(Br)c2O)c1)c1ccco1 | 6% (active) |
| C=CCNC(=O)c1onc(CSc2ccc(OC)cc2)c1C(=O)O | -11% |
| COC(=O)c1sccc1NC(=S)NCc1ccc(Cl)cc1 | 19% (active) |
| O=C(CN1C(=O)c2ccccc2S1(=O)=O)NCCSCc1ccccc1Cl | -16% |
| COc1ccccc1C(=O)NCc1ccc2c(c1)OCO2 | -10% |
| Cc1cc([N+](=O)[O-])c(C)cc1-c1ccc(/C=N/NC(=O)Cn2nnnc2N)o1 | 0% (active) |
| O=c1c(O)c(-c2ccc3c(c2)OCO3)oc2ccccc12 | 6% (active) |
| CC(=O)Nc1ccccc1NC(=O)C/C(C)=N/NC(=O)c1ccc([N+](=O)[O-])c(Cl)c1 | -13% |
| Nc1ccc2nc(-c3cccs3)[nH]c2c1 | -10% |
| CCOC(=O)C1=C(Cn2cnc3ccccc32)NC(=O)NC1c1cc(C)ccc1C (configuration not stated) | -10% |
| COc1ccc(OCC(=O)NNC(=O)C(=O)Nc2ccc(C)cc2)cc1 | -11% |
| Cn1nc(C(=O)Nc2ccc3c(c2)OCO3)c2ccccc2c1=O | -16% |
| Cn1c(=O)c2c(ncn2CC(=O)OCc2ccccc2)n(C)c1=O | -11% |
| CCOc1ccc(NC(=O)CS(=O)CC(=O)NC2CCCc3ccccc32)cc1 (configuration not stated) | -7% |
| O=C1NCCN1Cc1ccccc1F | -20% |
| Cc1cccc(Cn2c(O)c(N=NC(=S)Nc3ccccc3F)c3ccccc32)c1 | 4% (active) |
